Test results reported in ChEMBL document CHEMBL1157539, “Thousands of chemical starting points for antimalarial lead identification” (Nature, 2010).
The full ranking holds about 13,000 compounds; the median of “IFI” is about 4, and the highest 2% start at about 17. This excerpt belongs to a sample that is enriched for the highest values.

test: GSK_TCMDC: Inhibition Frequency Index (IFI). The number of non-kinase HTS assays where a compound showed > 50 % inhibition, expressed as a percentage of the number of such assays in which the compound was tested; assay type: functional

SMILES	IFI
CCCCCCCc1c(C)nc2cc(OC)ccc2c1O	0%
Cc1cc(N[C@@H](Cc2ccccc2)C(=O)NCc2cccc(F)c2)nc(NCCc2cccs2)n1	12.8%
CCC(C)c1cccc(C(C)CC)c1OCCCON1C(N)=NC(N)=NC1(C)C (centres undefined)	24.1%
CC1(C)N=C(N)N=C(N)N1OCCCCON1C(N)=NC(N)=NC1(C)C	1.44%
Nc1nccc2ccc(-c3ccncc3)cc12	3%
O=S(=O)(NCCN1CCCC1)c1cccc(-c2ccc(CNCc3ccccc3)cc2)c1	5.88%
O=S(=O)(NCCN1CCCC1)c1ccc(-c2cccc(CNCc3ccc(F)cc3)c2)s1	9.65%
O=c1c(NCCCN(Cc2ccc(F)cc2)c2ccccn2)c(NCc2ccncc2)c1=O	0.7%
CCN(CC)CCNC(=O)/C(=C/C=C/c1cc2cc(Cl)c(Cl)cc2[nH]1)OC	7.63%
O=C(C=Cc1ccc(Cl)c(Cl)c1)NCCCCCN1CCCC(CCCNS(=O)(=O)c2cccc3cccnc23)C1 (centres undefined)	5.8%
Cc1noc(C)c1-c1cccc(CNCc2ccc(-c3ccc(-c4nc5cc(F)ccc5[nH]4)cc3)cc2)c1	8.91%
CCCCCCN1CCCN(Cc2ccc(C(=O)Nc3ccc(C(C)C)cc3)cc2)CC1	19.7%
Cc1cccc2nc(-c3ccc(-c4ccc(NC(=O)C5CCN(C)CC5)cc4)cc3)[nH]c12	4.24%
Cc1cccc(Nc2nc(N[C@@H]3CCCNC3)nc3cc[nH]c(=O)c23)c1	16.7%
CNc1nc(Nc2ccccc2C)nc2ccccc12	2.21%
CC(=O)c1ccc2nc[nH]c(=O)c2c1	26.1%
CN1CCN(c2ccc(Nc3nccc(-c4c(-c5cccc(NC(=O)c6c(F)cccc6F)c5)nn5ccccc45)n3)cc2)CC1	9.35%
Cc1cc(NC2CCCC2)nc(Nc2ccc(F)cc2)n1	9.09%
CO/C(=C\C=C\c1cc2cc(Cl)c(Cl)cc2[nH]1)C(=O)NCCCN1CCN(c2cccc(Cl)c2)CC1	8.27%
COc1ccc2nc(NC(N)=NC(=O)Nc3ccccc3)nc(C)c2c1	0.81%

SMILES	IFI
C[C@@]12C[C@@H](Nc3nc(NCCc4ccc(O)cc4)nc(N4CCNCC4)n3)C[C@@H](C1)c1cccc(Cl)c1O2	20.9%
O=c1c(Br)ccccc1Br	11.6%
COc1ccc(NC(=O)Nc2ccc(C)c(-c3ccc(C(=O)NCCN4CCCC4)cc3)c2)cc1	0%
Fc1ccc2[nH]c(-c3cccc(-c4ccc(CNCCc5ccncc5)cc4)c3)nc2c1	9.71%
CCC1CN2CCc3c([nH]c4ccccc34)[C@@H]2C[C@@H]1CC1NCCc2cc(OC)c(OC)cc21 (some centres undefined)	8.33%
Cc1ccc(C(=O)Nc2ccc(F)cc2)cc1-c1nc(NC2CC(C)(C)NC(C)(C)C2)nc2c1ccc(=O)n2-c1c(F)cccc1F	10.9%
CCCCOc1cc(OC)c2ccccc2c1CCNCCCCNCCc1c(OCCCC)cc(OC)c2ccccc12	19.1%
Cc1ccc(NC(=O)Nc2ccc(Cl)c(C(F)(F)F)c2)cc1-c1ccc(C(=O)NCCN2CCOCC2)cc1	13.2%
O=C(Nc1ccc(C(F)(F)F)cc1)N[C@H]1CCN(CCCCCNC(=O)C2CC2c2ccc(Cl)c(Cl)c2)C1 (some centres undefined)	16.8%
CS(=O)(=O)c1ccc2c(c1)CCN(CCC1CCC(NC(=O)C(=Cc3ccc(Cl)cc3Cl)c3ccc(-c4ccccc4)cc3)CC1)CC2 (centres undefined)	5.48%
Cc1ccc2[nH]c(-c3cc(-c4cccc(C#N)c4)cnc3N)nc2c1	7.14%
CC(C)CCNC(=O)C1Cc2c([nH]c3ccc(Br)cc23)C2(CCN(Cc3ccccc3)CC2)N1 (centres undefined)	7.04%
CC(C)N1CCN(C(CN2CCN(CCCOc3ccccc3-c3ccccc3)CC2)c2ccc(F)cc2)CC1 (centres undefined)	13.5%
CCSc1ccc(C)cc1CON1C(N)=NC(N)=NC1(C)C	6.34%
CC1(C)N=C(N)N=C(N)C1c1ccc(Cl)c(Cl)c1 (centres undefined)	1.43%
O=C(c1cccc(Br)c1)N1CCN(c2ccc([N+](=O)[O-])c(NC3CC3)c2)CC1	4.2%
CS(=O)(=O)c1ccc2c(c1)CCN(CCC1CCC(NC(=O)c3cc4cccc(Br)c4[nH]3)CC1)CC2 (centres undefined)	7.59%
NCCCN(Cc1ccc(Cl)c(Cl)c1)C(=O)Nc1ccc(Cl)c(Cl)c1	17.7%
O=c1[nH]ccc2nc(N[C@@H]3CCNC3)nc(Nc3cccc(S(=O)(=O)N4CCOCC4)c3)c12	18.2%
CS(=O)(=O)NCCCNCc1ccc(-c2ccc(-c3nc4cc(F)ccc4[nH]3)cc2)cc1	5.94%

SMILES	IFI
Cc1cccc2nc(-c3cccc(-c4cccc(NC(=O)C(C)CN(C)C)c4)c3)[nH]c12 (centres undefined)	3.6%
CCCNCc1ccc(-c2ccc(CN(CCOC)C(=O)c3cnc(C)cn3)cc2)nc1	0%
CCN(CC)CCN(Cc1ccc(-c2ccc(C(F)(F)F)cc2)cc1)C(=O)Cn1c(CCc2cccc(F)c2F)nc(=O)c2ccccc21	8.39%
CC(C)NCc1ccc(-c2ccc(NC(=O)c3cccc(C#N)c3)cc2)cc1	8.16%
CN1CCCN(c2ccnc3cc4c(cc23)N(C(=O)c2ccc(Cl)cc2Cl)CC4)CC1	0.72%
O=C(/C=C/c1ccc(C(F)(F)F)cc1)NCCCCCN1CCCN(C(=O)Nc2ccc(Cl)c(Cl)c2)CC1	20.4%
COc1ccc(Cc2cccc(C(C(=O)NCc3cc(Cl)cc(Cl)c3)N3CCN(C)CC3)c2)cc1 (centres undefined)	7.75%
CC(=O)Nc1ccc(Cl)c(Cl)c1	0%
CC(Cc1ccc(OCCN2CCN(c3cccc(C(F)(F)F)c3)CC2)cc1)NCC(O)c1cccc(C(F)(F)F)c1 (centres undefined)	10.8%
CNCCNCc1cccc(-c2ccc(-c3nc4cc(C(F)(F)F)ccc4[nH]3)s2)c1	8%
Cc1nc(C)c(-c2ccc(C(F)(F)F)cc2)c(O)c1Br	0%
CCn1c(-c2nonc2N)nc2c(-c3cccc(NC(=O)Nc4cccc(Cl)c4)c3)ncc(OCCCN)c21	17.6%
COc1ccc(O)c(C(=O)c2cc(C(=O)NC3CCCCC3)c(=O)n(C3CCCCC3)c2)c1	10.8%
Clc1ccc(OCCC2CCN(CCCCCCCN3CCC(CCOc4ccc(Cl)c(Cl)c4)CC3)CC2)cc1Cl	18.6%
FC(F)(F)c1cccc(Nc2nc3nonc3nc2NC2C3CC4CC(C3)CC2C4)c1 (centres undefined)	20.6%
CCN1CCC(N(Cc2ccc(-c3ccc(C(F)(F)F)cc3)cc2)C(=O)Cn2c(SCc3ccc(F)cc3)nc(=O)c3c2CCC3)CC1	12.5%
Cn1c(N=C2NC3(c4ccccn4)NC(=Nc4nc5ccccc5n4C)NC3(c3ccccn3)N2)nc2ccccc21 (centres undefined)	3.6%
FC(F)(F)c1cccc(Nc2nc3ccccc3nc2Nc2cccc(C(F)(F)F)c2)c1	10%
COc1ccc(CNC2Cc3ccccc3C2)cc1-c1ccc(OC)c(S(=O)(=O)NCCN2CCCC2)c1	7.69%
